# SARS PLP yeast: blocks SARS-CoV papain-like protease in a yeast assay. S. cerevisiae expressing SARS-CoV PLpro, growth rescue. Potency, µM (titrated, usually from 32.9 µM), most hits filed as activators. 330,000 tested, 0.19% active. AID 485353; calls by dose curve; also: nearly all actives have a fitted effect of over 55% in size
# Pf growth 96h: P. falciparum growth inhibition at 96 hour, primary screen for plastid delayed-death inhibitors; 320,000 tested, 6.9% active; Potency, µM (series often up to 28.7 µM), hits mostly inhibitors; P. falciparum luciferase reporter growth, 96 h
#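 Infected RBCs, 2% Hct / 0.05% parasitemia final; luciferase-reporter P. falciparum; cpd 96 h, 37 C, 5% CO2; luciferase detection reagent; luminescence.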
# NS1 inh: blocks influenza NS1 protein function | Potency, µM (doses to about 46.1 µM) | 270,000 tested, 0.4% active | AID 2326; calls by dose curve; also: actives are rising curves; nearly all actives have a fitted effect of over 50% in size
#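 Compounds were scored for reversing the slow growth caused by influenza A NS1 in S. cerevisiae, measured by optical density at 600 nm. Assay medium contained 2% galactose at pH 6.0; NS1-free yeast of the same strain were the positive control.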
# Pf growth 48h: P. falciparum growth inhibition at 48 hours (one generation) | P. falciparum luciferase growth in erythrocytes, 48 h | Potency, µM (top dose mostly 28.7 µM), hits mostly inhibitors | 310,000 tested, 5.9% active | AID 504832
#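 Luminescence readout; reporter = integrated firefly luciferase in P. falciparum. RBC culture at 2% hematocrit, 0.1% parasitemia final, 37 C/5% CO2; decreased signal taken as growth inhibition.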
# Numbers stand for hits; 0 = inactive; ? = inconclusive; - = no result given; [ ] = remark or other dose. Rows were chosen to be rich in hits. Some 10% of all compounds tested hit in one or more screens of this group. Unless noted, calls follow the shape of the dose curve; as a rule, active = well fitted inhibition curve with a large enough effect; inconclusive = small, poorly fitted or top-dose-only effect, or another doubt; inactive = no such curve, though single readings can be large or run the other way.
SMILES,SARS PLP yeast,Pf growth 96h,NS1 inh,Pf growth 48h
O=C(CN1CCN(S(=O)(=O)c2ccccc2)CC1)Nc1ccccc1C(=O)c1ccccc1,0,4.65µM,?,13.1µM
O=C(c1cc(-c2ccncc2)nc2ccccc12)N1CCOCC1,0,0,-,0
COC(=O)c1cccc(C23CC4(C2)[C@H](CN(Cc2ccc(C(F)(F)F)cc2)[C@@H]4c2ccccc2)C3c2ccc(C(F)(F)F)cc2)c1 (stereo partly drawn),0,?,0,10µM
CCOC(=O)C(=CNNc1ccccc1)C(=O)OCC,0,0,0,0
O=C1Nc2ccc(S(=O)(=O)NCc3ccccn3)c3cccc1c23,0,10.4µM,0,-
Cn1c(CNc2nc(-c3ccccc3)cs2)nnc1SCC(=O)OC1CCCCC1,0,?,0,2.33µM
Brc1ccc(C[n+]2ccccc2)cc1,0,7.38µM,-,2.94µM
COc1cccc(S(=O)(=O)NCc2ccc(C(=O)N3CCN(c4ccccc4OC)CC3)cc2)c1,0,?,0,7.38µM
Nc1nc(Br)c2c(F)cccc2c1-c1ccc(Cl)cc1,0,13.1µM,0,?
C=CCNc1cc(C(F)(F)F)nc(-c2ccccn2)n1,0,4.1µM,0,6.6µM
CCOC(=O)c1c(C)[nH]c(-c2csc(C)n2)c1C,0,0,0,0
Cc1nn(Cc2ccccc2)c2sc(C(=O)N3CCN(Cc4ccc5c(c4)OCO5)CC3)cc12,-,?,0,10.4µM
CCCCN(CC)CCNC(=S)Nc1ccc2nc(N3CCN(C)CC3)cc(C)c2c1,0,?,0,1.7µM
NC(=S)N/N=C1\CCSc2ccc(Cl)cc21,0,?,0,0
CCOC(=O)c1ccc(NC(=O)COC)cc1,0,15µM,0,0
CC(=O)Nc1cc2nc(C)n(Cc3ccc([N+](=O)[O-])cc3)c2nc1C,0,?,?,0
Cc1c(Cl)cccc1NC(=S)NCCc1ccc(S(N)(=O)=O)cc1,0,10µM,0,0
CC(OC(=O)c1ccc(OCC2CCCO2)cc1)C(=O)N(C)Cc1ccccc1 (stereo not drawn),0,4.7µM,-,3.3µM
CCOc1ccc(N2CCc3c(C)nc(SC)nc32)cc1,0,?,-,0
CCCC(=O)Nc1c(-c2ccccc2)c(=O)c(C)nn1-c1ccc(C)cc1,0,0,0,0
Cc1ccc(NC(=O)CSCC(=O)NNC(=O)c2ccoc2C)cc1,0,0,-,0
CCOc1ccc(Br)cc1CNCCN1CCOCC1,0,12µM,0,0
O=S(=O)(Nc1ccc2c(c1)nc1n2CCN(Cc2ccccc2)C1)c1ccc(F)cc1,0,0,0,11.7µM
O=C(NCC(=O)N1CCN(C(=O)c2ccco2)CC1)c1ccc(Br)cc1,0,0,0,0
CCCCC(=O)NC(c1ccco1)c1cc(Cl)c2cccnc2c1O (stereo not drawn),0,0,0,?
CCN(Cc1ccncc1)C(=O)c1cccc(S(=O)(=O)N2CCCCC2)c1,0,-,-,-
O=c1c(Cc2c(F)cccc2Cl)c(O)ccn1CCc1c[nH]c2ccccc12,0,5.2µM,0,?
CN(C)c1ccccc1CN1CCCN(Cc2ccccc2N(C)C)C1c1ccncc1,-,-,0,-
COc1ccc(CN2CCC(=O)N(CCO)CC2)cc1OC,0,0,0,0
Cc1ccc(S(=O)(=O)CC(CN2CCOCC2)N2CCOCC2)cc1 (stereo not drawn),0,0,0,0

# Screening results from PubChem BioAssay.
